In all, about 420,000 compounds went through this assay and about 64,000 (15%) were called active. About 27% were inconclusive and are not listed. Only a sample is shown. A number with no mark means an inactive call. Calls follow the shape of the dose curve; as a rule, active = well fitted inhibition curve with a large enough effect; inconclusive = small, poorly fitted or top-dose-only effect; inactive = flat fitted curve, though single readings scatter.
assay: qHTS for Inhibitors of human tyrosyl-DNA phosphodiesterase 1 (TDP1): qHTS in cells in absence of CPT; settings: DT40 Tdp1-/- hTDP1 cells, no CPT, ATP luminescence, 48 h; activity change, negative = growth inhibition: at 46.2 µM (top of the series); also: nearly all actives have a fitted effect of over 55% in size
In short: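 Stably hTDP1-transfected Tdp1-null chicken DT40 cells were treated with library compounds minus camptothecin and grown for at least 48 hr at 37 °C, after which cellular ATP was quantified by luminescence.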
% is scaled to controls: 0 for no effect and ±100 for the full control effect; potency is read from the fitted curve at half-maximal effect.

SMILES | activity change, negative = growth inhibition [%] | Potency
CCCCCN(C(=O)CCC(=O)OCC(=O)NC1CCC(C)CC1)c1c(N)n(CCCC)c(=O)[nH]c1=O (stereo unspecified) | -10.5 | –
CSCCC(NC(N)=O)C(=O)N(C)CC(=O)Nc1ccc(C)cc1 (stereo unspecified) | -6.89 | –
Cn1cc(CN2CCCCC2c2ccccn2)c(-c2ccc3c(c2)OCCO3)n1 (stereo unspecified) | -11.7 | –
CCC1=Nc2cc(C(=O)NCC(C)c3ccccc3)ccc2Sc2ccc(C)cc21 (stereo unspecified) | – | 23.1 µM (active)
CCS(=O)(=O)N1CCCC(C(=O)NCCCN(C)Cc2ccccc2)C1 (stereo unspecified) | 2.93 | –
NC(=O)C1CCN(C2OC(=O)c3ccccc32)CC1 (stereo unspecified) | -8.31 | –
O=C(Nc1cc(-c2nc3ccccc3o2)ccc1Cl)c1cc([N+](=O)[O-])ccc1N1CCOCC1 | -23.6 | –
CCS(=O)(=O)n1nc(-c2ccccc2)nc1SCc1ccccc1 | -12.3 | –
O=C(CCN1C(=O)C2C3CCC(C3)C2C1=O)Nc1ccc(Cl)cc1Cl (stereo unspecified) | -25.1 | –
CCOc1ccc(-c2ccc(SCC(=O)N3CCOCC3)nn2)cc1 | 2.68 | –
O/N=C1\CC2(Cc3nonc31)OCCO2 | -7.73 | –
O=C(Cc1ccc(Cl)cc1)NC1CCS(=O)(=O)C1 (stereo unspecified) | 12.7 | –
COc1ccccc1NC1=NC(c2ccc(Cl)cc2)N=C(N)N1 (stereo unspecified) | – | 5.8 µM (active)
Cc1ccc(S(=O)(=O)N2[C@@H](c3cccc4ccccc34)C(C(=O)O)=C[C@H]2C(C)(C)C)cc1 | 5.31 | –
CCOc1ccc(S(=O)(=O)NCc2ccc3c(c2)OCO3)cc1C | 11.8 | –
O=C(CNC(=O)c1ccc2ccccc2c1)Nc1ncccc1O | 14.5 | –
CCOc1ccc(Cn2nnc(C(=O)NCc3ccccc3)c2N)cc1 | -21.3 | –
C/C(CC(=O)NC(C)c1ccccc1)=N\NC(N)=S (stereo unspecified) | 2.8 | –
CC(=O)N1c2ccc(S(=O)(=O)N3CCCC(C(=O)Nc4cccc(F)c4)C3)cc2CC1C (stereo unspecified) | – | 29.1 µM (active)
CNc1cncc(-c2ccc(NS(C)(=O)=O)cc2)n1 | – | 4.11 µM (active)
COCC(=O)Nc1cc(C(=O)N2CCCC(c3ccccc3)CC2)c2c(c1)nc(-c1ccncc1)n2C (stereo unspecified) | -24.5 | –
CCN1CCN(C(c2ccc(C)cc2)c2c(O)cc(C)n(Cc3ccco3)c2=O)CC1 (stereo unspecified) | -8.76 | –
CN(C)/C=C(/C(=O)c1ccccc1)S(=O)(=O)c1ccc(Cl)cc1 | -0.434 | –
Cc1noc(COc2ccccc2OCC(O)CNC(C)(C)C)n1 (stereo unspecified) | -16.8 | –
Nn1c(SCc2ccccc2)nnc1C1CCCCC1 | -9.36 | –
CCOc1ccc(NC(=O)c2ccc(NC(=O)COC(=O)c3ccc(NC(=O)CC#N)cc3)cc2)cc1 | -0.473 | –

SMILES | activity change, negative = growth inhibition [%] | Potency
COc1ccc(CNc2nc(-c3ccccc3)nn2C(=O)c2ccccc2OC)cc1 | – | 18.4 µM (active)
COCCCNC(=S)NNC(=O)C(O)(c1ccccc1)c1ccccc1 | -6.89 | –
O=C1COc2ccc(C(=O)CSc3ccc(Br)cc3)cc2N1 | – | 16.4 µM (active)
c1csc(-c2nnc(COc3ccc4c(c3)OCO4)o2)c1 | 0.933 | –
Cc1cc(NC(=O)Nc2c[nH]c(=O)[nH]c2=O)ccc1Br | 6.32 | –
COc1cc(NC(=O)c2nn(-c3ccc(C)cc3)c(=O)c3c2c2ccccc2n3C)cc(OC)c1OC | -7.67 | –
Cc1nnc(NC(=O)CCCOc2ccccc2)s1 | -5.9 | –
CCCCNc1nc2c(c(=O)n(C)c(=O)n2C)n1Cc1cccc(OC)c1 | – | 1.84 µM (active)
O=C1NCCn2nc3ccccc3c21 | 0.602 | –
COc1ccccc1NC(=O)CC(NCCN(C)C)C(=O)O (stereo unspecified) | 15.9 | –
Cc1ccc2c(O)c(Cc3ccccc3)c(=O)[nH]c2n1 | -11.8 | –
Cc1ccc(NC(=O)COC(=O)C2CC2)cc1S(=O)(=O)N1CCOCC1 | 0.794 | –
CCOC(=O)c1nnn(CC(=O)NC(=O)Nc2ccccc2F)c1C(=O)OCC | -18.3 | –
COc1cc(CNCCSc2nnnn2C)ccc1OCc1ccc(Cl)cc1Cl | – | 23.1 µM (active)
COc1cccc(NC(=O)C/C(C)=N/NC(=O)C2CCCCC2)c1 | -4.86 | –
CN(C(=O)CN1C(=O)CCSc2ccc(S(=O)(=O)N3CCCC3)cc21)c1ccccc1 | – | inactive
CC(=O)Nc1ccc(S(=O)(=O)NC(C)C(=O)OCCOc2ccc(F)cc2)cc1 (stereo unspecified) | -12 | –
CC1=C(C(=O)OCC(C)C)C(c2ccc(OCc3ccccc3)cc2)N2C(=O)CCSC2=N1 (stereo unspecified) | – | 16.4 µM (active)
CC(=O)Nc1cccc(-c2cnc3ccccc3n2)c1 | -14.1 | –
CCN(CC)CCn1c2c(c(SCC(=O)Nc3nc4ccccc4s3)nc1=O)CCCC2 | -54.2 | –
COC(=O)CNc1nc(Cl)nc(N2CCC(C)CC2)n1 | 2.62 | –
Cc1nn(-c2ccccc2)c2[nH]c(C(F)(F)F)cc(=O)c12 | -13.2 | –
CC(C)(C)C(=O)Nc1ccc(C(=O)N/N=C/c2ccccc2OC(=O)c2ccc(Cl)cc2Cl)cc1 | – | 11.6 µM (active)
C=CCOC(=O)C1=C[C@H](c2ccc(Br)cc2)C[C@H](OCCCCO)O1 | -17.2 | –
COc1ccc(Nc2cc(Cl)ccc2C(=O)O)cn1 | 20.2 | –

Reference: PubChem BioAssay AID686978 (National Center for Advancing Translational Sciences (NCATS), 2013)
